Compound activity (PubChem)
This excerpt belongs to a sample that is enriched for hits.
Tg IFNy HTS: T. gondii growth inhibition with IFN-gamma, primary screen, cell-based. activity change, negative = inhibition, % (test concentration not listed). 3.8% of 69,000 active. Toxoplasma gondii growth in IFN-gamma-treated host cells; stronger effect = lower value; in the data active = activity change below about -70%, passing the limit was not always enough;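 note: host cells are HeLa cells infected with Toxoplasma gondii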
* marks the source's active call; other numbers are inactive results; ! = not active in a repeat.

SMILES	Tg IFNy HTS
Cc1ncsc1C(=O)N1CC[C@@H](c2ccc3ccccc3c2)[C@H](O)C1	-6
COc1ccc(-c2nc3c(s2)CN(S(=O)(=O)c2ccc(OC)c(OC)c2)CC3)cc1	-16
CC(C)c1ccc(CN2CCC(CNC(=O)C3(N)CCC3)C2)cc1 (stereo unspecified)	-8
Fc1cccc(CNCC2OCCc3cn(CC4CCOCC4)nc32)c1 (stereo unspecified)	6
CC(C)n1cc(C(=O)N(C2CCCC2)C(C(=O)NC2CCCCC2)c2ccccc2)cn1 (stereo unspecified)	13
Cc1ccccc1-c1ncc(CN2CCc3c([nH]c4ccccc34)C2c2cccc(O)c2)cn1 (stereo unspecified)	21
C[C@@H]1CN([C@@H](C)CO)C(=O)CCCn2nncc2CO[C@@H]1CN(C)Cc1cccc(C(F)(F)F)c1	27
C=CCOCC1CN(C(N)=O)Cc2nccn2C1 (stereo unspecified)	-19
O=C(O)CC1CC(c2ccccc2)=NO1 (stereo unspecified)	7
COCCN1C2(CCN(Cc3nccs3)C2)c2ccccc2S1(=O)=O (stereo unspecified)	3
Cc1cnn(-c2ccccc2OCC(=O)O)c1	-48
CCC(C(=O)N1CC=CC1)n1cc(C(C)=O)c2ccccc21 (stereo unspecified)	-3
C[C@H]1CN([C@@H](C)CO)C(=O)Cc2cc(NC(=O)C3CCCCC3)ccc2O[C@H]1CN(C)Cc1ccc(Cl)c(Cl)c1	-54
O=C(c1ccccc1)N1CCC2(CC1)Nc1ccc(Cl)cc1-n1cccc12	6
O=C(c1cscn1)N1CCC(c2n[nH]c(=O)n2Cc2ccccc2)CC1	167
CCn1c(SCC(=O)Nc2cc(OC)cc(OC)c2)nnc1C(C)C	6
O=C(Cn1ncc2c(N3CCCCC3)ncnc21)N1CCCCCC1	46
CN(C)C(=O)c1ccc2nnc3ncn(Cc4ccccc4)c3c2c1	-46
Cc1ccc(C(=O)N2C[C@@H]3CCN(CCN4CCCC4)C[C@H]3C2)cc1	-2
COc1ncccc1CN1CCN(c2cc(-c3nc(C)no3)ccn2)CC1	-2
CCCNC(=O)Nc1ccc2c(c1)OC[C@H](C)N(Cc1cncnc1)C[C@H](C)[C@H](OC)CN(C)C2=O	99
Clc1ccc(C(Cn2ccnc2)OCc2csc3c(Cl)cccc23)c(Cl)c1 (stereo unspecified)	-79*
Nc1nc2ccc(Cl)cc2c2nc(-c3ccco3)nn12	7
CCN1C(=O)CCc2cc(NS(=O)(=O)Cc3cccc(Cl)c3)ccc21	-34
CSc1ccc(NC(=O)N2CCC(c3nc(C(=O)N4CCCC4)c(C)o3)CC2)cc1	-84*
SMILES	Tg IFNy HTS
O=c1[nH]c(CN2CCCC3(CCCCC3)C2)nc2c1C1(CCCCC1)Cc1ccccc1-2	-81*
Cc1noc(-c2ccccc2OCC(=O)O)n1	62
CC(C)C(NC(=O)c1cccnc1N1CCOCC1)c1nnc2n1CCNCC2 (stereo unspecified)	1
CC1(C)C2CC[C@]3(C)[C@H](C(=O)C=C4[C@@H]5C[C@@](C)(C(=O)O)CC[C@]5(C)CC[C@]43C)[C@@]2(C)CC[C@@H]1OC(=O)CCC(=O)O (stereo partly specified)	18
O=Nc1c(-c2c(O)[nH]c3ccccc23)[nH]c2ccccc12	-84*
C/C(=N\N=C1\NC(=O)C(CC(=O)Nc2ccc(Cl)cc2)S1)c1ccco1 (stereo unspecified)	-23
CN1CC(=O)N(c2ccccc2)CC12CCN(C(=O)C1CCOCC1)C2 (stereo unspecified)	-25
CCc1ccc(S(=O)(=O)N2CCC3(CC2)c2cccn2-c2ccc(C)cc2N3CC)cc1	-65
COc1ccccc1-c1nc(CN(C)S(=O)(=O)c2ccc(C)c(C)c2)c(C)o1	-44
O=C(c1ccccc1)c1cc(Cl)ccc1N/C=C/c1nnnn1-c1ccc(Cl)cc1	-2
Cc1oc(-c2ccc(NC(=O)c3ccccc3Br)cc2)nc1Cn1cccn1	-94*
O=c1[nH]c(NC2CCN(Cc3nnnn3Cc3ccccc3)CC2)nc2c1CCCC2	-16
COc1ccc2c(c1)n1nnnc1c1nnnn21	116
CC(C)NC(=O)c1cc2c(nc1NCC1CC1)CCN(c1ncc(F)cn1)CC2	-1
O=C(c1cccs1)n1ccc(-c2nc3ccccc3s2)n1	248
N#Cc1cccc(CN2CCn3cc(CNC(=O)C4CCC4)nc3C2)c1	2
Cc1nccn1CC1(O)CCN(C(=O)CCc2ccc3c(c2)OCO3)CC1	59
CN1CCN(CCCN2c3ccccc3Sc3ccc(Cl)cc32)CC1	2
O=C(NC1CCN(CCCCC2(C(=O)NCC(F)(F)F)c3ccccc3-c3ccccc32)CC1)c1ccccc1-c1ccc(C(F)(F)F)cc1	-74*
O=C(/C=C/c1cccc(S(=O)(=O)Nc2ccccc2)c1)NO	-71*
C[C@@H]1CN([C@H](C)CO)C(=O)CCCn2nncc2CO[C@H]1CN(C)CC1CCCCC1	-99*
COc1c(C)cc(-c2cncc(C(N)=O)c2)cc1C	-5
O=C(CSC12CC3CC(CC(C3)C1)C2)N1CCCn2cncc2C1	-3
CCC(CC)n1nc(C)cc1NC(=O)c1ccc2c(c1)OCC(=O)N2	0
O=C(Nc1ccc(C(F)(F)F)cc1)N[C@H]1C=C[C@@H](CC(=O)N2CCCCC2)O[C@H]1CO	-33
SMILES	Tg IFNy HTS
Cc1ccc(Nc2nc3nonc3n3cnnc23)cc1Cl	-106*
Cc1[nH]cnc1-c1nccn1Cc1ccco1	6
Cc1ccc(/C=C2\CNC/C(=C\c3ccc(C)cc3)C2=O)cc1	-86*
COC(=O)c1ccc(CN2CCCCC2c2ccc(F)cc2)o1 (stereo unspecified)	11
O=C(CN1CCC(c2nc3ccccc3[nH]2)CC1)N1CCCc2ccccc21	-7
CCCc1[nH]ncc1C(=O)N1CCCC(c2[nH]ncc2-c2ccc(F)cc2)C1 (stereo unspecified)	-8
CC1CN(C(=O)c2nc3c(n2C(C)C)CCN(Cc2ccccc2)C3)CC(C)O1 (stereo unspecified)	-49
CC(C)c1nccc(-c2nccn2CC2(O)CCN(C)CC2)n1	3
COc1ccc(C(=O)N(Cc2ccc(Cl)cc2)C2(C(=O)NCc3ccccc3)CCN(C(C)=O)CC2)cc1	114
COc1cc2c(cc1OC)C(c1sc3ccccc3c1Cl)=NCC2	-113*
CN(C)Cc1c(C(=O)NCCOc2ccc(C(=O)NO)cc2)oc2ccccc12	-74*
CN(C)S(=O)(=O)c1ccc2c(c1)cc(C(=O)NCc1ccccc1)n2Cc1ccncc1	-13
COc1ccccc1/C=C/CN1CC2CCCN2C[C@H]1C (stereo partly specified)	-79*
Cc1cccc(C)c1CN1CCC2(CC1)CC(NC(=O)C1CC1)CCO2 (stereo unspecified)	83
CCOC(=O)C(Cc1cc(F)cc2c1OCOC2)(NC(C)=O)C(=O)OCC	-13
O=C(NCCC1=CCCCC1)c1nc(Nc2ccccc2)c2ccccc2n1	-76*
COc1ccc2c3c(n(C)c2c1)[C@@H](CO)N(C(C)=O)CC31CCN(C(=O)c2cnccn2)CC1	368
COc1ccc(C(=O)Nc2ccc(N3CCCC3)cc2)cc1OC	-5
C[C@@H](NC(=O)C[C@H]1CC[C@@H]2[C@H](COc3ccc(NS(=O)(=O)c4ccc(Cl)cc4)cc3C(=O)N2C)O1)c1ccccc1	-9
Cc1noc([C@H]2C[C@@H]3OCC[C@@H]3N(S(C)(=O)=O)C2)n1	-8
O=C(Nc1ccc2c(c1)ncn2-c1ccccc1)c1cccs1	-95*
C[C@H](NC(=O)[C@H]1[C@H](CO)[C@H]2Cn3c(ccc(-c4ccccc4)c3=O)[C@H]2N1C)c1ccccc1	-7
CN(C)C(=O)CNC(=O)c1cc(-c2cnc(N3CCOCC3)nc2)cn1CC1CC1	43
O=C(c1ccc[nH]1)N1CCCC(N2CCCC2=O)C1 (stereo unspecified)	-1
COc1ccc(Cc2nnc3sc(Cc4ccccc4)nn23)cc1	30
